The list is not random: actives were taken first. Their share in the collection is about 2.7%.
SENP8 block-1: inhibitors of human SENP8 protease. recombinant SENP8, Nedd8 substrate fluorescence. AID 602440. 0.64% of 360,000 active. Q96LD8. inhibition, % at 20 µM; in the data active = inhibition mostly above about 40%, no sharp cut-off; inactive = mostly below about 27%
Target sequence (Q96LD8 whole entry, looked up): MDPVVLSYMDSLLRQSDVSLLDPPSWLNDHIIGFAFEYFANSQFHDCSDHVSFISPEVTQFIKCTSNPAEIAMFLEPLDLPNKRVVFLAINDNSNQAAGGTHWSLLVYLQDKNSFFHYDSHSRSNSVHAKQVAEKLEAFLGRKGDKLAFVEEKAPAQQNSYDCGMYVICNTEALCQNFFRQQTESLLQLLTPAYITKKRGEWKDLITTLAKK
SENP6 inh: inhibitors of human SENP6 protease. Q9GZR1. Recombinant SENP6 catalytic domain, aminoluciferin luminescence. inhibition, % at 10 µM. 1.8% of 330,000 active. AID 2599;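 active = inhibition above about 50% at the single tested dose, limit read from the data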
SENP7 block: blocks the human protease SENP7; recombinant SENP7, Z-RLRGG-aminoluciferin luminescence, 40 min; inhibition, % at 5 µM; 1.5% of 330,000 active;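 active = inhibition above about 50% at the single test dose, limit read from the data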
HSP90 inh: inhibitors of HSP90 luciferase refolding in rabbit reticulocyte lysate; luciferase refolding luminescence, 3 h; inhibition, % at 5.6 µM; 0.91% of 290,000 active;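 active = inhibition above the screen-wide mean plus 3 SD, computed separately per campaign, cut at about 16% in these data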;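 note: inhibitors lower the luminescence because luciferase stays unfolded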
SENP8 block-2: SENP8 protease inhibition. inhibition, % at 10 µM. purified SENP8, Z-RLRGG-aminoluciferin cleavage, luminescence. 1.2% of 330,000 active. AID 2540; in the data active = inhibition above about 50%
HSP90 confirm: confirmation of HSP90 inhibitors. 64% of 2,300 active. rabbit reticulocyte lysate, luciferase refolding luminescence, 3 h. shares compounds with HSP90 inh. inhibition, % at 5.9 µM; in the data active = inhibition above about 18%
luciferase ctr: firefly luciferase inhibition, HSP90 counter-screen; purified native firefly luciferase, luminescence; 48% of 2,300 active; inhibition, % at 5.9 µM; shares compounds with HSP90 inh;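 active = inhibition above the mean inhibition of all tested sample wells plus 3 SD, cut at about 10% in these data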
SENP8 conf: confirmation of human SENP8 protease inhibitors; inhibition, % at 12.5 µM; 40% of 6,200 active; AID 488912; shares compounds with SENP7 block; Recombinant SENP8, Z-RLRGG-aminoluciferin luminescence, 60 min;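 active = mean inhibition across replicates above about 50%, limit read from the data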
SENP6 conf: confirmation of human SENP6 protease inhibitors. shares compounds with SENP7 block. recombinant SENP6, Z-RLRGG-aminoluciferin luminescence. inhibition, % at 12.5 µM. 58% of 6,200 active. AID 488915
SENP7 confirm: confirmation of human SENP7 protease inhibitors. inhibition, % at 12.5 µM. shares compounds with SENP7 block. 69% of 6,200 active. recombinant SENP7, Z-RLRGG-aminoluciferin luminescence, 40 min
Casp3 SENP sel: caspase-3 inhibition (SENP selectivity assay); inhibition, % at 12.5 µM; shares compounds with SENP7 block; 60% of 6,200 active; purified caspase-3, Z-DEVD-aminoluciferin luminescence, 60 min; AID 488918;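 active = mean inhibition above about 50%, limit read from the data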
Target sequence (P42574 28-227 limits assumed): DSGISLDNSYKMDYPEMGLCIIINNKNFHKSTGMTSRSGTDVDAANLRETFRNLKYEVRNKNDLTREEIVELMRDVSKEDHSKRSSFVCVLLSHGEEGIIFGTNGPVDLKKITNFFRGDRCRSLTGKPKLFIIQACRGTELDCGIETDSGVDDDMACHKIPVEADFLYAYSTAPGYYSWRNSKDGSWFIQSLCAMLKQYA
Luc interf: interferes with luciferase luminescence in SENP counter-screen. shares compounds with SENP7 block. Pre-incubated SENP8/Z-RLRGG-aminoluciferin, luciferase luminescence interference. inhibition, % at 12.5 µM. 39% of 6,200 active. AID 488919;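 active = mean inhibition above about 50% when retested at one dose, limit read from the data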
Large screens that a line does not name were inactive (follow-up assays come after a bar, where shown).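 Rule for the calls, unless noted: active = mean inhibition above about 50% in the one-dose retest (limit read from the data); inactive = the rest.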

CCN(c1ccccc1)c1nc(=O)c2cccnc2s1	none
COc1ccc(C(=O)Nc2ccc3ncccc3c2)cc1	SENP6 inh 81.3, SENP7 block 87.2, HSP90 inh 28.7, SENP8 block-2 79.3 | HSP90 confirm 48.9 | luciferase ctr 29.1 | SENP8 conf inactive | SENP6 conf 85.6 | SENP7 confirm 97.5 | Casp3 SENP sel 89.2 | Luc interf inactive
Cc1ccc(NC(=O)c2cnn(-c3ccccc3)c2C)cc1C	SENP6 inh 85, SENP7 block 90, HSP90 inh 44, SENP8 block-2 77 | HSP90 confirm 64 | luciferase ctr 59 | SENP8 conf inactive | SENP6 conf 86 | SENP7 confirm 97 | Casp3 SENP sel 80 | Luc interf inactive
CC1CCCN(c2ccc3nc4ccccc4c(=O)n3n2)C1 (stereo not drawn)	SENP6 inh 61, HSP90 inh 36 | HSP90 confirm 60 | luciferase ctr 38 | SENP8 conf inactive | SENP6 conf 52 | SENP7 confirm 81 | Casp3 SENP sel 83 | Luc interf inactive
COc1ccccc1/C=C/C=N/Nc1cccc(C(=O)O)c1	SENP6 inh 98, SENP7 block 87, HSP90 inh 57, SENP8 block-2 95 | HSP90 confirm 64 | luciferase ctr 49 | SENP8 conf 99 | SENP6 conf 100 | SENP7 confirm 102 | Casp3 SENP sel 80 | Luc interf 98
CCC(=O)Nc1ccc(Br)cn1	none
CN(C)c1ccc(/C=N/Nc2nc3ccccc3o2)cc1	SENP6 inh 78, SENP7 block 97, HSP90 inh 45, SENP8 block-2 77 | HSP90 confirm 63 | luciferase ctr 62 | SENP8 conf inactive | SENP6 conf 79 | SENP7 confirm 97 | Casp3 SENP sel inactive | Luc interf inactive
COc1ccc(C(C[N+](=O)[O-])c2c(C)[nH]n(-c3ccccc3)c2=O)cc1 (stereo not drawn)	SENP8 block-1 84.3, SENP6 inh 65.5, SENP7 block 60.8, HSP90 inh 26.5 | HSP90 confirm 50.5 | luciferase ctr inactive | SENP8 conf inactive | SENP6 conf 59.8 | SENP7 confirm inactive | Casp3 SENP sel inactive | Luc interf inactive
Cc1ccc(-c2nnc(-c3ccc4ccccc4c3)o2)cc1	none (no result: SENP6 inh, SENP7 block, HSP90 inh, SENP8 block-2)
CN(C)S(=O)(=O)c1cccc(NC(=S)N2CCc3ccccc32)c1	none
COc1ccc(CCNC(=O)c2nnn(-c3ccc4c(c3)OCCO4)c2N)cc1OC	HSP90 inh 29 | HSP90 confirm 64 | luciferase ctr 66
CCCc1nc(SCC(=O)Nc2nc3c(s2)CCCC3)c2ccccc2n1	HSP90 inh 19 | HSP90 confirm inactive | luciferase ctr inactive
CN1CCN(c2nc(-c3ccc(C(C)(C)C)cc3)nc3ccccc23)CC1	SENP6 inh 54.2, HSP90 inh 54.4 | HSP90 confirm 52.4 | luciferase ctr 49.2 | SENP8 conf inactive | SENP6 conf inactive | SENP7 confirm inactive | Casp3 SENP sel inactive | Luc interf inactive
CCCCn1c(SCC(=O)Nc2cc(C)on2)nnc1-c1cccnc1	none
COc1ccc(C(=O)Nc2ccc3ccccc3c2)c(OC)c1	SENP6 inh 87.3, SENP7 block 91.3, HSP90 inh 23.9, SENP8 block-2 87.2 | HSP90 confirm 19.5 | luciferase ctr 9.8 | SENP8 conf 91.3 | SENP6 conf 91.4 | SENP7 confirm 98.5 | Casp3 SENP sel 76.6 | Luc interf 72.2
Cc1ccc(C(=O)NCc2ccc(N3CCN(C)CC3)cc2)cc1C	HSP90 inh 22 | HSP90 confirm inactive | luciferase ctr inactive
O=C(O)c1ccc(N/N=C/c2ccc(C(F)(F)F)cc2)cc1	SENP6 inh 101, SENP7 block 98, HSP90 inh 77, SENP8 block-2 96 | HSP90 confirm 86 | luciferase ctr 81 | SENP8 conf 99 | SENP6 conf 99 | SENP7 confirm 102 | Casp3 SENP sel 94 | Luc interf 98
CC(C)c1ccc(/C=N/NC(=O)c2ccccn2)cc1	SENP6 inh 86, SENP7 block 80, HSP90 inh 28, SENP8 block-2 79 | HSP90 confirm 69 | luciferase ctr 63 | SENP8 conf 71 | SENP6 conf 84 | SENP7 confirm 98 | Casp3 SENP sel 89 | Luc interf inactive
O=C(COc1ccc(Cl)cc1Cl)OCn1nnc2ccccc2c1=O	none
O=C(N/N=C/c1ccc(Br)s1)c1ccco1	none
O=C(O)c1cc(N/N=C/C(Cl)=C/c2ccccc2)ccc1Cl	SENP6 inh 88.2, SENP7 block 88.7, HSP90 inh 48.4, SENP8 block-2 96.3 | HSP90 confirm 89.5 | luciferase ctr 80.3 | SENP8 conf 98.4 | SENP6 conf 99.1 | SENP7 confirm 101.0 | Casp3 SENP sel inactive | Luc interf 96.7
COc1ccc2nc(NC(=O)c3ccoc3C)sc2c1	SENP6 inh 100.8, SENP7 block 100.5, HSP90 inh 22.4, SENP8 block-2 96.9 | HSP90 confirm 41.4 | luciferase ctr 30.1 | SENP8 conf 96.9 | SENP6 conf 99.8 | SENP7 confirm 103.1 | Casp3 SENP sel 98.5 | Luc interf 96.6
CCc1ccc(N2C(=O)Cc3c2nc(N)c(C#N)c3N)cc1	none
O=C(COC(=O)/C=C/c1cccc(C(F)(F)F)c1)NC(c1ccccc1)c1ccccc1	none
O=C(NC1CCCCCC1)c1cccc(COCC(F)(F)F)c1	none

Screening data from PubChem.
